{"source": "PubChem BioAssay AID602293", "about": "(National Center for Advancing Translational Sciences (NCATS), 2012)", "note": "The whole screen tested about 1,300 compounds, of which about 30 (2%) were called active. Another 10% or so got no clear call; they are omitted. Calls come from the whole dose curve; as a rule, active = well fitted inhibition curve with a large enough effect; inconclusive = small, poorly fitted or top-dose-only effect; inactive = flat fitted curve, though single readings scatter. The list comes from a sample in which actives are over-represented; it also holds similar structures and randomly drawn compounds. % is set by controls: 0 for no effect and ±100 for the full control effect; potency is the fitted concentration of half-maximal effect.", "data": [{"test": "qHTS for antagonists of the Thyroid Stimulation Hormone Receptor: Hit Validation in HTRF Activity in a Luteinizing Hormone Receptor Cell Line", "conditions": "LHR-expressing cell line, cAMP HTRF, antagonist mode; series mostly up to 58 µM; activity change, negative = inhibition: at the top concentration", "how_it_was_run": "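HEK 293 cells stably expressing LH receptor, in DMEM with 10% FCS and 100 uM RO 20-1724, incubated with compound 30 min at room temperature. cAMP measured by competitive HTRF (anti-cAMP cryptate vs cAMP-d2), excitation 330 nm, emissions 615 and 660 nm.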", "values": [{"smiles": "COc1ccc(-n2ncc3c(N(C)C4CCCCC4)ncnc32)cc1", "activity change, negative = inhibition": "-3.61% (inactive)"}, {"smiles": "CCCCCCSc1ccc(-c2nc3ccc(Cl)cn3c2NCCCC)cc1OC", "activity change, negative = inhibition": "-1.07% (inactive)"}, {"smiles": "Cc1ccccc1NC(=O)c1cc2ccccn2n1", "activity change, negative = inhibition": "2.78% (inactive)"}, {"smiles": "CSc1nsc(NC(=O)OCc2ccc(Cl)cc2)n1", "activity change, negative = inhibition": "-0.863% (inactive)"}, {"smiles": "CCOC(=O)c1c(NC(NC(=O)C(C)C)C(Cl)(Cl)Cl)sc2c1CCC2", "note": "(configuration not stated)", "activity change, negative = inhibition": "-0.795% (inactive)"}, {"smiles": "CCOC(=O)CCS(=O)(=O)c1nc(-c2ccccc2)cc(C(F)(F)F)n1", "activity change, negative = inhibition": "0.21% (inactive)"}, {"smiles": "CN1CCN(C2=CC3=CC(=C(C#N)C#N)CCC3CC2)CC1", "note": "(configuration not stated)", "activity change, negative = inhibition": "0.754% (inactive)"}, {"smiles": "O=C(CSc1nc2cc(Cl)c(Cl)cc2[nH]1)c1ccc2c(c1)OCO2", "activity change, negative = inhibition": "2.41% (inactive)"}, {"smiles": "COc1ccc(CNC(=O)C(C)OC(=O)c2cccs2)cc1", "note": "(configuration not stated)", "activity change, negative = inhibition": "-2.06% (inactive)"}, {"smiles": "COC(=O)Cn1c(=NC(=O)CSC(C)=O)sc2ccccc21", "activity change, negative = inhibition": "-1.47% (inactive)"}, {"smiles": "O=C(Nc1ccccc1Cl)/C(Cl)=C(\\Cl)S(=O)c1ccccc1", "note": "(configuration not stated)", "activity change, negative = inhibition": "-22.7% (inactive)"}, {"smiles": "O=C(COC(=O)c1ccccc1C(=O)c1ccc(Cl)c([N+](=O)[O-])c1)NC1CCCCCC1", "activity change, negative = inhibition": "-6.9% (inactive)"}, {"smiles": "O=C1NC(=S)S/C1=C\\c1ccc2ccccc2c1", "activity change, negative = inhibition": "-0.809% (inactive)"}, {"smiles": "COC(=O)c1ccc(-c2noc(CN(C)CCC3CCCCO3)n2)cc1", "note": "(configuration not stated)", "activity change, negative = inhibition": "-0.562% (inactive)"}, {"smiles": "Cc1n[nH]c(C)c1S(=O)(=O)N1CCCC(C(=O)N2CCN(c3ccc(Cl)cc3)CC2)C1", "note": "(configuration not stated)", "activity change, negative = inhibition": "-2.41% (inactive)"}, {"smiles": "O=c1[nH]nc(Cc2ccc(-c3cccc(Cl)c3)o2)c2ccccc12", "activity change, negative = inhibition": "1.92% (inactive)"}, {"smiles": "CC(C)c1nnc(NC(=O)c2nc(S(=O)(=O)Cc3ccccc3F)ncc2Cl)s1", "activity change, negative = inhibition": "-6.24% (inactive)"}, {"smiles": "CC1(C)CC2(CCCN3C(=O)CSC32)CCS1", "note": "(configuration not stated)", "activity change, negative = inhibition": "-0.704% (inactive)"}, {"smiles": "CC(=O)Oc1c(I)cc(I)cc1C(=O)Nc1ccc(Cl)cc1", "activity change, negative = inhibition": "-3.87% (inactive)"}, {"smiles": "O=C(Nc1nc(-c2ccc(F)cc2)cs1)C1CCN(C(=O)c2ccc(F)cc2)CC1", "activity change, negative = inhibition": "-5.39% (inactive)"}, {"smiles": "COc1ccc(-c2csc(NC(=O)c3ccccc3NS(=O)(=O)c3ccc(F)c(F)c3)n2)cc1", "activity change, negative = inhibition": "-3.22% (inactive)"}, {"smiles": "Cc1ccc(S(=O)(=O)Nc2ccccc2N2CCCCC2)cc1", "activity change, negative = inhibition": "-4.31% (inactive)"}, {"smiles": "OCCSc1nnc(Nc2ccccc2)s1", "activity change, negative = inhibition": "0.323% (inactive)"}, {"smiles": "COC(=O)c1ccc(NC(=O)Nc2ccc(F)c(Cl)c2)cc1", "activity change, negative = inhibition": "-2.51% (inactive)"}, {"smiles": "Cc1ccc(C)c(N2CCN(C(=O)C(Cc3ccccc3)n3cccc3)CC2)c1", "note": "(configuration not stated)", "activity change, negative = inhibition": "-3.11% (inactive)"}, {"smiles": "CCOc1cc(N2CCOCC2)c(OCC)cc1NC(=O)c1cc(S(=O)(=O)N2CCOCC2)ccc1C", "activity change, negative = inhibition": "-0.64% (inactive)"}, {"smiles": "CC1CCN(S(=O)(=O)c2cccc(C(=O)N3CCN(c4ccc(F)cc4)CC3)c2)CC1", "activity change, negative = inhibition": "-1.37% (inactive)"}, {"smiles": "COc1ccc(S(=O)(=O)N2CCOC23CCN(C(=O)c2ccc(Cl)cc2Cl)CC3)cc1", "activity change, negative = inhibition": "-0.906% (inactive)"}, {"smiles": "CC1=NN(C(N)=S)C(=O)C1N=Nc1ccc(Cl)cc1Cl", "note": "(configuration not stated)", "activity change, negative = inhibition": "-0.667% (inactive)"}, {"smiles": "O=[N+]([O-])c1ccc(COc2cccc(CNc3ccc(F)cc3)c2)cc1", "activity change, negative = inhibition": "2.34% (inactive)"}, {"smiles": "CC1=C/C(=N\\OS(=O)(=O)c2ccccc2)C(C)=CC1=O", "Potency": "30.1 µM (active)"}, {"smiles": "CC1CCc2nc(NC(=O)CSc3nc4ccccc4o3)sc2C1", "note": "(configuration not stated)", "activity change, negative = inhibition": "-3.41% (inactive)"}, {"smiles": "O=C(CSc1ccc(F)cc1)N1CCC(c2nc3ccccc3s2)CC1", "activity change, negative = inhibition": "-2.02% (inactive)"}, {"smiles": "C1=C(CCNc2ncnc3c2[nH]c2ccccc23)CCCC1", "activity change, negative = inhibition": "-9.93% (inactive)"}, {"smiles": "Cc1nc(NCCc2ccccc2)c(C#N)c(C)c1[N+](=O)[O-]", "activity change, negative = inhibition": "-0.65% (inactive)"}, {"smiles": "COc1ccc(N2CCN(C(c3nnnn3CCc3ccccc3)C(C)C)CC2)cc1", "note": "(configuration not stated)", "activity change, negative = inhibition": "-0.511% (inactive)"}, {"smiles": "COc1ccc(NS(=O)(=O)c2ccc3c(c2)Cc2ccccc2-3)cn1", "activity change, negative = inhibition": "1.94% (inactive)"}, {"smiles": "COc1ccc(CCNc2ncnc3c2[nH]c2cc(OC)c(OC)cc23)cc1OC", "activity change, negative = inhibition": "-3.52% (inactive)"}, {"smiles": "CCOC(=O)c1sc(NC(=O)c2cc(-c3ccccc3)nc3ccccc23)c(C#N)c1C", "activity change, negative = inhibition": "-1.11% (inactive)"}, {"smiles": "N=c1oc2ccccc2cc1C(=O)NC1CCCCCC1", "activity change, negative = inhibition": "-0.828% (inactive)"}, {"smiles": "COc1ccccc1C1CCN(c2cc(O)ccc2[N+](=O)[O-])CC1", "activity change, negative = inhibition": "1.21% (inactive)"}, {"smiles": "COc1ccc(Nc2ccc([N+](=O)[O-])c3nonc23)c(OC)c1", "activity change, negative = inhibition": "1.19% (inactive)"}, {"smiles": "O=S(=O)(Nc1cccnc1)c1ccc(C2CCCCC2)cc1", "activity change, negative = inhibition": "1.64% (inactive)"}, {"smiles": "O=S(=O)(c1cc(C(F)(F)F)ccc1Cl)N1CCN(c2ncnc3ccccc23)CC1", "activity change, negative = inhibition": "-3.64% (inactive)"}, {"smiles": "COc1ccc(CCNC2=C(Cl)C(=O)N(CCc3ccccc3)C2=O)cc1OC", "activity change, negative = inhibition": "-9.23% (inactive)"}, {"smiles": "COC(=O)CCN(Cc1cc(OC)ccc1OC)S(=O)(=O)c1ccccc1Br", "activity change, negative = inhibition": "1.58% (inactive)"}, {"smiles": "N#C/C(=N\\Nc1ccc(Cl)c(Cl)c1)C(=O)C1CC1", "activity change, negative = inhibition": "-0.632% (inactive)"}, {"smiles": "CCn1c(=NC(=O)CSC(C)=O)sc2cc(OC)ccc21", "activity change, negative = inhibition": "-1.89% (inactive)"}, {"smiles": "Clc1ccc(CSc2nnc(CNc3cccc(Cl)c3)o2)cc1", "activity change, negative = inhibition": "0.688% (inactive)"}, {"smiles": "O=C(Nc1cc(S(=O)(=O)N2CCCCC2)ccc1Cl)c1ccccc1NS(=O)(=O)c1ccc(F)cc1", "activity change, negative = inhibition": "-2.9% (inactive)"}, {"smiles": "Brc1ccc(CNc2ccc3ncccc3c2)cc1", "activity change, negative = inhibition": "0.575% (inactive)"}, {"smiles": "COc1cc2sc3ccc(-c4ccc(CN5CCOCC5)cc4)cc3c(=O)c2cc1OC", "activity change, negative = inhibition": "-5.62% (inactive)"}, {"smiles": "CCCc1nnc(NC(=O)c2nc(S(=O)(=O)Cc3ccc(C)cc3)ncc2Cl)s1", "activity change, negative = inhibition": "-2.21% (inactive)"}, {"smiles": "CC(C)N(Cc1ccccc1)C(=O)COC(=O)c1cnc(Cl)c(Cl)c1", "activity change, negative = inhibition": "-3.98% (inactive)"}, {"smiles": "O=S(=O)(Nc1ccc2cn[nH]c2c1)c1cc(Br)ccc1Br", "activity change, negative = inhibition": "-0.271% (inactive)"}, {"smiles": "CC1=CC(=O)C(C(C)C)=C/C1=N/OS(=O)(=O)c1ccccc1", "Potency": "21.3 µM (active)"}, {"smiles": "CCOC(=O)c1sc(NC(=O)CSc2n[nH]c(-c3ccncc3)n2)c(C#N)c1C", "activity change, negative = inhibition": "0.55% (inactive)"}, {"smiles": "Cc1cccc(OCC(=O)Nc2nc3ccc([N+](=O)[O-])cc3s2)c1C", "activity change, negative = inhibition": "2.41% (inactive)"}, {"smiles": "O=C(NCCC1=CCCCC1)C1CCCN(S(=O)(=O)c2ccccc2)C1", "note": "(configuration not stated)", "activity change, negative = inhibition": "-0.0889% (inactive)"}, {"smiles": "COc1cc(NC(=O)Cn2nc(C(F)(F)F)c(Br)c2C)cc([N+](=O)[O-])c1", "activity change, negative = inhibition": "-0.304% (inactive)"}, {"smiles": "Cc1ccc(NS(=O)(=O)c2cc(C(=O)Nc3cccc([N+](=O)[O-])c3)ccc2C)cc1", "activity change, negative = inhibition": "-4.12% (inactive)"}, {"smiles": "O=Cc1c[nH]c2ccc(C(=O)c3ccccc3)cc12", "activity change, negative = inhibition": "-1.03% (inactive)"}]}]}
